Tests used:
[1] = molecular target: Dual specificity protein kinase CLK3 (Homo sapiens) (UniProt P49761); conditions: at 1 µM;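 also: each value is the mean inhibition of CLK3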
[2] = molecular target: Dual specificity tyrosine-phosphorylation-regulated kinase 1A (Homo sapiens) (UniProt Q13627); conditions: at 0.1 µM
[3] = molecular target: Dual specificity tyrosine-phosphorylation-regulated kinase 1A (Homo sapiens) (UniProt Q13627); conditions: at 1 µM
[4] = molecular target: Dual specificity tyrosine-phosphorylation-regulated kinase 1B (Homo sapiens) (UniProt Q9Y463); conditions: at 0.1 µM
Chain of Dual specificity tyrosine-phosphorylation-regulated kinase 1B (Homo sapiens) (Q9Y463 whole entry, looked up): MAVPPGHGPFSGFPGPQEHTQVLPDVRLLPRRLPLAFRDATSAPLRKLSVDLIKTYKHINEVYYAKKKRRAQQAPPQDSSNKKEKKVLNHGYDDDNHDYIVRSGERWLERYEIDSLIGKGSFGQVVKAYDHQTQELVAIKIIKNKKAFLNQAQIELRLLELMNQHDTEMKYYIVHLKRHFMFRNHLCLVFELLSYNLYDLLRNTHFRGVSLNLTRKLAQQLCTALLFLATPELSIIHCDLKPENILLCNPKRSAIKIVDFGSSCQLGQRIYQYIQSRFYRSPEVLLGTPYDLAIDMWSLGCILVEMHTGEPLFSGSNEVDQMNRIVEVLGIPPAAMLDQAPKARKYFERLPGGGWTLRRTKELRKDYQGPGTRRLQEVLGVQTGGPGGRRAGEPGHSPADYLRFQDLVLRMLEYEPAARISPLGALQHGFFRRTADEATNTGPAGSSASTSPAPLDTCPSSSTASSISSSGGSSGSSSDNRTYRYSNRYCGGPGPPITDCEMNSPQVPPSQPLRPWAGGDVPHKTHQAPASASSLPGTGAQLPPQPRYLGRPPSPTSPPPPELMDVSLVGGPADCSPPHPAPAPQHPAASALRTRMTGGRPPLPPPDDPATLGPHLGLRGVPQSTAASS

[5] = molecular target: Dual specificity tyrosine-phosphorylation-regulated kinase 1B (Homo sapiens) (UniProt Q9Y463); conditions: at 1 µM
[6] = molecular target: T1, Dual specificity tyrosine-phosphorylation-regulated kinase 2 (Homo sapiens) (UniProt Q92630); conditions: at 0.1 µM
T1 sequence (whole entry): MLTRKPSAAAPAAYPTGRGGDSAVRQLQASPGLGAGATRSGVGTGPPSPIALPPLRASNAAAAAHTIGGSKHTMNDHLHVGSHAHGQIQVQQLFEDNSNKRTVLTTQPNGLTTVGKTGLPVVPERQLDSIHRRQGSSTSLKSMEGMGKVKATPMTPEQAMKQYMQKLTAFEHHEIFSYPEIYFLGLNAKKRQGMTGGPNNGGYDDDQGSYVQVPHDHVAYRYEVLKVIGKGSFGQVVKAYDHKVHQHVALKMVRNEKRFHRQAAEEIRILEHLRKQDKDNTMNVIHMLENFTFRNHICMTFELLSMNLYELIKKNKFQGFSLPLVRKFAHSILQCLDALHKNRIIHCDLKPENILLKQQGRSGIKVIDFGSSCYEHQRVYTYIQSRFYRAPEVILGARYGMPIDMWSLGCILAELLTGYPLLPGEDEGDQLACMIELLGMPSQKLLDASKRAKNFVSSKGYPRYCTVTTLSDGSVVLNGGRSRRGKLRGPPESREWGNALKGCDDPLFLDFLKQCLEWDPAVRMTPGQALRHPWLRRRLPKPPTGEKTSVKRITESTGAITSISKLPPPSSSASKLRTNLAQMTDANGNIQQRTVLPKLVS

[7] = molecular target: T1, Dual specificity tyrosine-phosphorylation-regulated kinase 2 (Homo sapiens); conditions: at 1 µM
[8] = molecular target: Glycogen synthase kinase-3 alpha (Homo sapiens) (UniProt P49840); conditions: at 0.1 µM
Chain of Glycogen synthase kinase-3 alpha (Homo sapiens) (P49840 2-483 limits assumed): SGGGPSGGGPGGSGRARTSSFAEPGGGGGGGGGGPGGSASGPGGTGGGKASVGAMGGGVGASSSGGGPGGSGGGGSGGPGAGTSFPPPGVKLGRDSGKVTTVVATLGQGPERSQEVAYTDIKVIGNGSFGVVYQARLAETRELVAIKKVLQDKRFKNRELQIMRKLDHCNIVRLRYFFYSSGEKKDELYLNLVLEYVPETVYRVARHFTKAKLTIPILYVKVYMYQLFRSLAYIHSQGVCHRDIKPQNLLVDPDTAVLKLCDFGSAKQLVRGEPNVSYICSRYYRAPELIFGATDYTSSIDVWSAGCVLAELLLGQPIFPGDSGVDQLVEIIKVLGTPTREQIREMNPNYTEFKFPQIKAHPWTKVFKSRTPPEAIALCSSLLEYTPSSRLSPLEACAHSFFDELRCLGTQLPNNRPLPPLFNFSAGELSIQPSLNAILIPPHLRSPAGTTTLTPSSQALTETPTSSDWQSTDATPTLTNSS

[9] = molecular target: Glycogen synthase kinase-3 alpha (Homo sapiens) (UniProt P49840); conditions: at 1 µM
[10] = molecular target: Glycogen synthase kinase-3 beta (Homo sapiens) (UniProt P49841); conditions: at 0.1 µM
Chain of Glycogen synthase kinase-3 beta (Homo sapiens) (P49841 whole entry, looked up): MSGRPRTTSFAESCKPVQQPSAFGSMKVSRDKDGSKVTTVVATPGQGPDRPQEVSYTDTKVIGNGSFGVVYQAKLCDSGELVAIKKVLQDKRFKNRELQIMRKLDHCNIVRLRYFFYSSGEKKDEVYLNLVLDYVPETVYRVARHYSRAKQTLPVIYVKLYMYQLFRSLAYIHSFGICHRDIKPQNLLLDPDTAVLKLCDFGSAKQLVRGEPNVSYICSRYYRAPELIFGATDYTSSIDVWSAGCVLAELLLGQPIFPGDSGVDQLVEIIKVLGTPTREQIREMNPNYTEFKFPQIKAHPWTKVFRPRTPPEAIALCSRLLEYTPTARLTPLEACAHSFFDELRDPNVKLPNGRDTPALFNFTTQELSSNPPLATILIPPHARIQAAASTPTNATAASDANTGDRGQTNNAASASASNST

[11] = molecular target: Glycogen synthase kinase-3 beta (Homo sapiens) (UniProt P49841); conditions: at 1 µM
[12] = molecular target: Homeodomain-interacting protein kinase 1 (Homo sapiens) (UniProt Q86Z02); conditions: at 0.1 µM
Chain of Homeodomain-interacting protein kinase 1 (Homo sapiens) (Q86Z02 whole entry, looked up): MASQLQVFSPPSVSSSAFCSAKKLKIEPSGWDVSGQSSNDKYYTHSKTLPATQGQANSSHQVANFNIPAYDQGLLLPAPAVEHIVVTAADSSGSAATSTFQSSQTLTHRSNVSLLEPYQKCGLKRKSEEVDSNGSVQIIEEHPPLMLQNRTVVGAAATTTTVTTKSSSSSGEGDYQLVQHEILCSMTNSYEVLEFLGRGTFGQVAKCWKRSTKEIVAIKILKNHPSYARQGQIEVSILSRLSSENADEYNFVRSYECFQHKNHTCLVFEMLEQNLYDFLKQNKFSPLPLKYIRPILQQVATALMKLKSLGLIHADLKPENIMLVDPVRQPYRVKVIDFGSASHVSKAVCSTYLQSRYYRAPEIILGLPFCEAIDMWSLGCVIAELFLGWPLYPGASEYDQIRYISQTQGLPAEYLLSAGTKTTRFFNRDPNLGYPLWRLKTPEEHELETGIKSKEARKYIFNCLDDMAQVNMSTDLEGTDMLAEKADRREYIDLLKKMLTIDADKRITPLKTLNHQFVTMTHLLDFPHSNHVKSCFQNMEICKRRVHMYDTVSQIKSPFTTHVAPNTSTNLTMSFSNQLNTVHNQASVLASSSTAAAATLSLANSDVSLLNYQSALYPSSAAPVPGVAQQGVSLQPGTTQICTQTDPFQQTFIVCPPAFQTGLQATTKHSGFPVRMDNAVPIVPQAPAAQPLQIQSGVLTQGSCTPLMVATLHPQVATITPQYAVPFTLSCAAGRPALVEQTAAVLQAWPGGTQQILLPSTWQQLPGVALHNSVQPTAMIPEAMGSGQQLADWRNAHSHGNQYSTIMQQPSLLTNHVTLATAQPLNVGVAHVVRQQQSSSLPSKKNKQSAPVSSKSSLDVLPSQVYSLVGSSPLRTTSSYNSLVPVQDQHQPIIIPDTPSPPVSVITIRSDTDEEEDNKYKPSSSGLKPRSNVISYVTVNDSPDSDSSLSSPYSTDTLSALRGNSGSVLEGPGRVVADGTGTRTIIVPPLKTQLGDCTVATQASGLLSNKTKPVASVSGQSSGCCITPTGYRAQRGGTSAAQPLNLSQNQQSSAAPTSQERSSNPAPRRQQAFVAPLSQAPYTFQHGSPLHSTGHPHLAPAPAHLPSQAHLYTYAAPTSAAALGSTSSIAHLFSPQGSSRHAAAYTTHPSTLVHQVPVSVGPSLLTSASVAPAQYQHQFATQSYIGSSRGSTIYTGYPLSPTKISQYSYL

[13] = molecular target: Homeodomain-interacting protein kinase 1 (Homo sapiens) (UniProt Q86Z02); conditions: at 1 µM
[14] = molecular target: T2, Homeodomain-interacting protein kinase 4 (Homo sapiens) (UniProt Q8NE63); conditions: at 0.1 µM
T2 sequence (whole entry): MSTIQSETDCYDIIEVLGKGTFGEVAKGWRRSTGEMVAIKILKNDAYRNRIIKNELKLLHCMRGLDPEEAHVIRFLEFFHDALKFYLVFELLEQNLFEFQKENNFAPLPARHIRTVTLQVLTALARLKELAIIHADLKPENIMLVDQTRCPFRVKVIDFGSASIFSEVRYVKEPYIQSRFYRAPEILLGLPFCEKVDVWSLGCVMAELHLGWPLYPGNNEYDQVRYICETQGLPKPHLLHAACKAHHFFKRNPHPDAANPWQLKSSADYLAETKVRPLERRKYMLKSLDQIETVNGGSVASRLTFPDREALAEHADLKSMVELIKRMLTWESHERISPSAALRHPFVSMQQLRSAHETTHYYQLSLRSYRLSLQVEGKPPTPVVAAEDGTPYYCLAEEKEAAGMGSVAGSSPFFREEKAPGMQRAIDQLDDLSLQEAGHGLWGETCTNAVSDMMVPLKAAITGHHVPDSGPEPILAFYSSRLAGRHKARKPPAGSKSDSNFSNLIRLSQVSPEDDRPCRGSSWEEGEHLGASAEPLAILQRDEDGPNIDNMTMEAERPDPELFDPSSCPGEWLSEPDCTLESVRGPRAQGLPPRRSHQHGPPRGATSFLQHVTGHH

[15] = molecular target: T2, Homeodomain-interacting protein kinase 4 (Homo sapiens); conditions: at 1 µM
[16] = molecular target: Mitogen-activated protein kinase 9 (Homo sapiens) (UniProt P45984); conditions: at 0.1 µM
Chain of Mitogen-activated protein kinase 9 (Homo sapiens) (P45984 whole entry, looked up): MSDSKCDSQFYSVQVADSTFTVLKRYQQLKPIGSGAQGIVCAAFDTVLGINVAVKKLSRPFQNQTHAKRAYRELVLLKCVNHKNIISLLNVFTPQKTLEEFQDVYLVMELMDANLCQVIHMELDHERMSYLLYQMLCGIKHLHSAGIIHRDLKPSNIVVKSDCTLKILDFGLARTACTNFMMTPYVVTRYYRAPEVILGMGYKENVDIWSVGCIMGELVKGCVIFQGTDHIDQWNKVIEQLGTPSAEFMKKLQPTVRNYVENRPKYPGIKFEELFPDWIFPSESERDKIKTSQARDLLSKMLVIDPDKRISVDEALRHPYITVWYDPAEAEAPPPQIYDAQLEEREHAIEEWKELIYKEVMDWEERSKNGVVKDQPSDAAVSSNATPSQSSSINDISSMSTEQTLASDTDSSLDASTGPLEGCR

[17] = molecular target: Mitogen-activated protein kinase 9 (Homo sapiens) (UniProt P45984); conditions: at 1 µM
[18] = molecular target: Mitogen-activated protein kinase 1 (Homo sapiens) (UniProt P28482); conditions: at 0.1 µM
Chain of Mitogen-activated protein kinase 1 (Homo sapiens) (P28482 whole entry): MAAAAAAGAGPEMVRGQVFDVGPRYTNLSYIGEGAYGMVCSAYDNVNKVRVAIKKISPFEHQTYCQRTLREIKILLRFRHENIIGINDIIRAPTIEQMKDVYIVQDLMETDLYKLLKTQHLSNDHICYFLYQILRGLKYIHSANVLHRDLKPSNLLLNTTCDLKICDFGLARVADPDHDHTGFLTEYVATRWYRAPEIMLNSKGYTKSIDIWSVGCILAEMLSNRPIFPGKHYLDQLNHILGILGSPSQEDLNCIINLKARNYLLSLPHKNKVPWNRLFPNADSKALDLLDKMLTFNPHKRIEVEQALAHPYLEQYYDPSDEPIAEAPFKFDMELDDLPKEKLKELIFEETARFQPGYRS

[19] = molecular target: Mitogen-activated protein kinase 1 (Homo sapiens) (UniProt P28482); conditions: at 1 µM
[20] = molecular target: Mitogen-activated protein kinase 3 (Homo sapiens) (UniProt P27361); conditions: at 0.1 µM;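 also: each value is a mean inhibition figure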
Chain of Mitogen-activated protein kinase 3 (Homo sapiens) (P27361 whole entry): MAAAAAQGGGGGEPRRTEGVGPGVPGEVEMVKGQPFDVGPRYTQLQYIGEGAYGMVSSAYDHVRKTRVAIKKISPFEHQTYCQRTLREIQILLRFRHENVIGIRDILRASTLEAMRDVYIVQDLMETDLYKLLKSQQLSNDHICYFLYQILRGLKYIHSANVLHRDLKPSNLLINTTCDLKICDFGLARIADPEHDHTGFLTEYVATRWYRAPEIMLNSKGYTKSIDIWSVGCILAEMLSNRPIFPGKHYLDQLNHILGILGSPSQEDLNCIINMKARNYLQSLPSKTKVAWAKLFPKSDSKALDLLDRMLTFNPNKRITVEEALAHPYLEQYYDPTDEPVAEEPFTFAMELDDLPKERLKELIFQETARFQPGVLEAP

Chain of Dual specificity protein kinase CLK3 (Homo sapiens) (P49761 whole entry, looked up): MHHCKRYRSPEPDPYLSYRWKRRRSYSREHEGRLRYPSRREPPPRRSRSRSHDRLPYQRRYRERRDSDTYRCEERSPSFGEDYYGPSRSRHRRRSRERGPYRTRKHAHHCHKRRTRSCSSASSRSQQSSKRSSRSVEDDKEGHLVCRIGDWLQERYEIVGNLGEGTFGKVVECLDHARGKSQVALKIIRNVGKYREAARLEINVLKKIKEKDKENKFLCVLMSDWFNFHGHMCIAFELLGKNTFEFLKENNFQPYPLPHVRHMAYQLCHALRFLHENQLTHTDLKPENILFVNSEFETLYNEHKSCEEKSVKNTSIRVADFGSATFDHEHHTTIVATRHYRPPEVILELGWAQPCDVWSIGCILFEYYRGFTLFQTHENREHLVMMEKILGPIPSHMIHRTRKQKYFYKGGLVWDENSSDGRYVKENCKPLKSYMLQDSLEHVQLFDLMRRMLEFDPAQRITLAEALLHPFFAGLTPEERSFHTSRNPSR

SMILES	inhibition [1] [%]	inhibition [2] [%]	inhibition [3] [%]	inhibition [4] [%]	inhibition [5] [%]	inhibition [6] [%]	inhibition [7] [%]	inhibition [8] [%]	inhibition [9] [%]	inhibition [10] [%]	inhibition [11] [%]	inhibition [12] [%]	inhibition [13] [%]	inhibition [14] [%]	inhibition [15] [%]	inhibition [16] [%]	inhibition [17] [%]	inhibition [18] [%]	inhibition [19] [%]	inhibition [20] [%]
Nc1nccc(-c2c(-c3ccc(F)cc3)ncn2CCCN2CCOCC2)n1	1.24	2.64	3.19	0.74	0.15	3.1	4.1	1.73	4.53	0.93	4.68	0.97	-1.48	0.18	-0.66	4.45	15.8	6.64	4.64	3.65
CCOc1nccc2c1nc(-c1nonc1N)n2CC	2.9	1.13	3.41	0.32	2.83	1.54	2.84	3.1	10.2	3.37	11.9	5.35	9.39	6.7	12.2	1.55	1.43	4.78	4.07	5.64
NS(=O)(=O)c1ccc(Nc2cc(-c3cccc(O)c3)n[nH]2)cc1	2.62	3.45	7.37	0.5	2.4	3.82	4.65	2.99	6.38	2.02	5.21	-1.93	2.36	0.59	3.33	5.37	6.35	5.89	4.96	4.41
COc1cc(Nc2nccc(-c3cnn4ncccc34)n2)cc(OC)c1	77.3	85	91.2	87.4	92.4	5.46	30.2	49.7	86.8	60.2	89.9	86.8	93.7	30.6	76.3	10.4	48.1	2.31	19.7	2.46
C[C@@H](Oc1cc(-n2cnc3ccc(OC[C@@H](O)CO)cc32)sc1C(N)=O)c1ccccc1Cl	1.12	0.12	3.71	1.13	2.69	-1.33	1.61	0.1	3.84	0.42	4.23	-0.81	4.78	1.18	9.28	-0.38	-0.96	-3.13	-1.64	-0.87
O=C1Nc2ccccc2/C1=C/Nc1ccc2[nH]c(=O)[nH]c2c1	4.44	6.01	23.3	2.68	16.1	4.31	11.1	3.7	14.4	2.99	12	1.38	6.25	2.76	5.62	4.66	12.5	5.93	5.63	5.69
COc1cc2ncn(-c3cc(OCc4ccccc4S(C)(=O)=O)c(C#N)s3)c2cc1OC	3.74	6.14	19.3	2.5	13.9	2.4	4.87	4.96	11.3	4.26	8.83	2.2	28	52.5	79	2.5	6.08	1.98	5.43	3.11
Cc1cc(-c2ccccn2)cc(C)c1/C=C/c1cncc(-c2nn[nH]n2)c1	0.95	2.5	1.98	2.58	4.24	3.69	4.85	5.73	12.5	5.72	13.7	1.03	5.14	1.94	7.19	5.13	9.24	4.92	7.24	5.71
O=S(=O)(CCOCc1ccc(-c2ccc3ncnc(Nc4ccc(OCc5cccc(F)c5)c(Cl)c4)c3c2)o1)c1ccccc1	0.14	1.15	1.59	-0.1	2.9	0.96	2.34	2.99	5.63	2.14	5.91	-2.8	2.64	2.22	5.69	0.13	0.74	2.68	3.54	3.68
N#Cc1cccc(Nc2nccc(-c3cnn4ncccc34)n2)c1	78.4	81.7	86.4	81.3	86.5	20.3	71.5	85.3	89.5	84.1	88.1	82.9	89.3	79.9	88.1	10.4	44.3	15.6	59.4	8.27
Cc1ccc2c(c1)/C(=N/Nc1ccc(S(N)(=O)=O)cc1)C(=O)N2	-0.91	-1.04	2.94	-1.01	1.94	0.43	-0.62	4.1	31.3	1.9	23.7	-4.8	0	-2.11	-0.65	2.38	1.49	-0.67	2.7	2.34
COc1cc(/C=N/Nc2ncnc3c2cnn3C(C)C)ccc1O	31.6	1.4	8.18	0.35	7.69	1.46	5.67	6.47	37.4	4.9	32.9	0.71	16.1	1.74	19.6	2.63	3.44	1.48	2.57	1.63
COc1cc2ncnc(Nc3ccc4c(cnn4Cc4ccccc4)c3)c2cc1OC	0.4	2.51	2.6	-2.48	0.09	2.37	2.95	4.71	6.57	4.13	7.35	-5.38	-0.46	-0.51	0.79	0.52	1.98	2.88	4.22	1.19
Cc1cc(O)cc(C)c1/C=C/c1cncc(C(=O)N(C)C)c1	1.59	1.64	3.33	1.15	2	2.94	3.72	6.93	10.2	6.11	9.44	0.32	4.88	4.28	7.94	-0.29	2.38	2.76	2.51	3.48
Oc1cccc(-c2nc(-c3ccccc3)[nH]c2-c2ccncc2)c1	2.52	2.29	8.77	1.25	7.99	2.63	5.4	5.29	14.8	5.61	18.9	1.65	4.29	10.7	44.9	2.02	10.7	5.56	5.82	3.48
N#Cc1c(NC(=O)c2ccccc2F)sc2c1CCCC2	-0.09	-0.74	1.91	0.18	0.36	-2	-2.88	-0.74	0.03	-0.5	-0.09	-4.32	-0.26	-0.44	1.41	-2.15	2.33	-0.94	-1.13	-1.39
Cc1nc(-c2ccccc2)n2nc(NCCCN3CCOCC3)ncc12	1.74	1.71	19	1.12	7.26	1.55	5.9	5.02	13.1	4.78	18.5	0.72	13.3	1.88	14.4	1.8	5.36	3.31	6.13	4.27
NC(=O)c1cccc(Nc2nccc(Nc3cccc(F)c3)n2)c1	2.19	0.47	0.26	0.64	-0.2	1.36	1.82	3.82	21	2.25	15.8	-3.17	5.3	0.35	8.46	0.09	8.39	0.99	2.19	-0.06
Nc1nccc(C#Cc2cncnc2Nc2ccc(OCc3cccc(F)c3)c(Cl)c2)n1	3.1	3.44	10.8	1.71	4.87	3.08	4.89	4.01	14.3	2.94	10.5	-0.05	6.94	4.23	8.43	3.97	4.23	3.54	4.87	1.83
c1ccc(Cc2nc3ccc(Nc4ncnc5ccccc45)cc3[nH]2)cc1	5.49	6.02	9.77	5.37	8.13	1.99	3.84	5.62	9.56	5.99	7.73	6.99	9.6	4.87	9.82	1.51	3.95	3.59	3.76	2.28
CN(C)C(=O)O[C@H]1CN[C@H](C#Cc2cc3ncnc(Nc4ccc(OCc5cccc(F)c5)c(Cl)c4)c3s2)C1	1.86	1.54	3.38	0.21	0.78	2	2.24	1.64	5.51	1.31	4.1	-0.07	0.31	0.17	1.29	2.26	6.8	-0.55	2.89	1.44
CCS(=O)(=O)c1ccc(OC)c(Nc2nccc(N(C)c3ccc4c(C)n[nH]c4c3)n2)c1	2.41	2.89	3.45	-0.67	-0.22	2.84	2.34	2.43	3.41	1.45	1.7	-2.02	1.03	0.52	1.15	3.79	2.08	5.51	5.64	4.15
COC(=O)Nc1nc2cc(Oc3ccc(NC(=O)Nc4cccc(Br)c4)cc3)ccc2[nH]1	1.74	1.12	2.3	0.23	1.17	3.11	3.59	2.27	5.24	1.01	6.86	-0.71	2.41	8.37	19.5	3.12	4.83	2.82	2.49	2.94
[O-][S+]1CCN(Cc2ccc(-c3ccc4ncnc(Nc5ccc(OCc6ccccc6)c(Cl)c5)c4c3)o2)CC1	-0.64	1.81	2.81	0.05	0.51	1.29	0.17	1.1	1.03	0.33	1.33	-1.84	0.05	0.81	2.27	-0.11	2.26	3.15	4.09	1.32
c1ccc(Nc2ncc(-c3ccccc3)o2)cc1	1.62	3.02	2.66	-0.02	1.13	4.52	5.66	4.96	15.8	5.53	13.3	-2.56	3.15	1.19	6.31	6.78	12.9	6.94	7.41	6.5
Cc1ccc(NC(=O)CC2CC2)cc1-c1ccc(C(=O)NCC2CC2)cc1	1.83	0.93	3.49	0.61	1.49	2.06	2.68	2.32	2.3	1.75	3.08	-0.11	1.56	2.64	4.19	3.4	3.8	2.01	3.96	5.26

Source: ChEMBL document CHEMBL1961873, “Compounds: GSK PKIS; Assays: Nanosyn kinase panel” (2012)
